Screens (PubChem BioAssay)
Pol kappa inh-1 = blocks human DNA polymerase kappa activity. Q9UBT6. purified Pol kappa, fluorescent DNA synthesis assay, 10 min. Potency, µM (doses to about 107 µM), inactives show top-dose activity, negative = inhibition, hits mostly inhibitors. actives 0.53% (n = 400,000). AID 588579; note: potency is the fitted concentration of half-maximal effect; % is set by controls: 0 for no effect and ±100 for the full control effect
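10 nM Pol kappa preincubated 15 min at room temperature with compounds, then reaction started with substrate at 50 nM final. Fluorescence read kinetically at 0 and 10 min; buffer-only wells served as negative control.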
FEN1 inhibitor = inhibitors of human flap endonuclease 1. Recombinant FEN1 flap cleavage, fluorescence, 15 min. actives 0.35% (n = 390,000). Potency, µM (titrated, usually from 114 µM), without a hit: top-dose activity change, negative = inhibition, hits mostly inhibitors. AID 588795; note: potency is the fitted concentration of half-maximal effect; % is set by controls: 0 for no effect and ±100 for the full control effect; nearly all actives have a fitted effect of over 65% in size
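FEN1 at 10 nM preincubated with compounds 15 min at room temperature, then flap DNA substrate added at 50 nM final. Signal read at 0 and 15 min; concentration-response fitted with four-parameter Hill equation.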
POLI inh = inhibitors of human DNA polymerase iota. Q9UNA4. Pol iota fluorescent replication assay, 10 min. AID 588590. actives 1% (n = 390,000). Potency, µM (series often up to 115 µM), for inactives: at the highest dose activity, negative = inhibition, usual class: inhibitors; note: potency is the fitted concentration of half-maximal effect
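Pol iota at 10 nM preincubated 15 min with compounds at room temperature; reaction started with fluorescent substrate, 50 nM final. Fluorescence read kinetically at 0 and 10 min; buffer-only wells as negative control.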
WRN helicase inh = WRN helicase (human) inhibition. WRN helicase unwinding, fluorescent forked duplex, kinetic. AID 651768. Q14191. actives 0.46% (n = 360,000). Potency, µM (top dose mostly 114 µM), inactives show at the top dose activity change, negative = inhibition, most hits filed as inhibitors; note: potency is the fitted concentration of half-maximal effect; % is set by controls: 0 for no effect and ±100 for the full control effect; nearly all actives have a fitted effect of over 55% in size
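Fluorescence dequenching readout, ex 525 nm/em 598 nm, kinetic mode: forked duplex DNA (100 nM final) with adjacent fluorophore and quencher unwound by WRN (20 nM final) with 2 mM ATP. Compound preincubation 15 min, room temperature.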
Pol eta inh-1 = inhibitors of human DNA polymerase eta; Potency, µM (titrated, usually from 114 µM), without a hit: top-dose activity change, negative = inhibition, actives largely listed as inhibitors; Q9Y253; AID 588591; actives 1.2% (n = 390,000); recombinant Pol eta, fluorescent DNA replication assay; note: potency is the fitted concentration of half-maximal effect; % is set by controls: 0 for no effect and ±100 for the full control effect
Target sequence (Q9Y253 whole entry, looked up): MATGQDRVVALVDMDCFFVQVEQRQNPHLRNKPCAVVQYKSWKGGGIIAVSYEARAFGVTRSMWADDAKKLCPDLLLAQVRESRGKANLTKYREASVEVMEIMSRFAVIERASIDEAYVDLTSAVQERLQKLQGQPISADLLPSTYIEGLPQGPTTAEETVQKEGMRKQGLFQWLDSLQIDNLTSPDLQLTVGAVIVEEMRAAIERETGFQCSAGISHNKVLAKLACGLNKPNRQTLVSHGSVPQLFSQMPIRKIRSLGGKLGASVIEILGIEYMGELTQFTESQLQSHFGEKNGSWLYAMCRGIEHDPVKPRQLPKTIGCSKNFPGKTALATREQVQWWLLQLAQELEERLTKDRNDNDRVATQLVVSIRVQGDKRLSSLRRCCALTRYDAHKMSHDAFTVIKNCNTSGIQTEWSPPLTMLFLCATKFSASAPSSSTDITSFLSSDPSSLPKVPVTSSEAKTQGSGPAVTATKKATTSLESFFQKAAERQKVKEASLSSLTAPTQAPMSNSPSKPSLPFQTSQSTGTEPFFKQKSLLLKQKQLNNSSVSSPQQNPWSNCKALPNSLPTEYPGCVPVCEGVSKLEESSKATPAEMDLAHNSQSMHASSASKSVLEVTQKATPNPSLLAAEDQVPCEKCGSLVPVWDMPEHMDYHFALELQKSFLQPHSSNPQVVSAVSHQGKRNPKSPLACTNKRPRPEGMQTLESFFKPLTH
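Pol eta at 10 nM preincubated with compounds 15 min at room temperature; reaction started with fluorescent substrate (50 nM final) and read kinetically at 0 and 10 min.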
POLB inh = inhibitors of human DNA polymerase beta; P06746; Pol beta primer extension/strand displacement, fluorescence kinetic; Potency, µM (doses to about 114 µM), for the others: at the highest dose activity change, negative = inhibition, most hits filed as inhibitors; actives 1.3% (n = 340,000); AID 485314; note: potency is the fitted concentration of half-maximal effect; % is set by controls: 0 for no effect and ±100 for the full control effect
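10 nM enzyme + cpd, 15 min RT; start with substrate 50 nM final; read 0 min and after 10 min RT. Corrected, normalized data; 4-parameter Hill curve fit.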
PGK validate = validation of Trypanosoma brucei phosphoglycerate kinase inhibitors; shares compounds with Pol kappa inh-1; TbPGK coupled GAPDH assay, Kinase-Glo luminescence; Potency, µM (top dose mostly 57.5 µM), for inactives: at the top dose activity change, negative = inhibition, hits mostly inhibitors; actives 79% (n = 500); note: potency is the fitted concentration of half-maximal effect; % is set by controls: 0 for no effect and ±100 for the full control effect; nearly all actives have a fitted effect of over 65% in size
POLI cherry-pick = Inhibitors of human DNA polymerase iota, confirmation | shares compounds with Pol kappa inh-1 | Pol iota primer extension, TAMRA/BHQ fluorescence | Potency, µM, actives largely listed as inhibitors | actives 77% (n = 1,500) | AID 720496; note: potency is the fitted concentration of half-maximal effect
GALK confirm = galactokinase (human) inhibition, confirmation. shares compounds with Pol eta inh-1. purified GALK, Kinase-Glo ATP depletion luminescence. Potency, µM (series often up to 115 µM), inactives show at the top dose activity, negative = inhibition, actives largely listed as inhibitors. actives 70% (n = 150)
GALK redox cs = counter-screen for GALK inhibitors: redox cycling H2O2 generation. actives 40% (n = 150). Phenol red-HRP H2O2 redox cycling, absorbance 600 nm. Potency, µM (series often up to 115 µM), for the others: at the highest dose activity change, negative = H2O2 signal, most hits filed as inhibitors. shares compounds with Pol eta inh-1
HEK293 tox = HEK-293 cytotoxicity, GALK inhibitor secondary. shares compounds with Pol eta inh-1. HEK-293 viability, ATP luminescence (CellTiter-Glo), 24/48 h. Potency, µM (series often up to 46.1 µM), inactives show at the top dose activity change, negative = cytotoxicity, actives largely listed as inhibitors. actives 10% (n = 170); note: potency is the fitted concentration of half-maximal effect; % is set by controls: 0 for no effect and ±100 for the full control effect
Pol kappa inh-2 = Pol kappa (human) inhibition, cherry-pick confirmation; actives 76% (n = 920); shares compounds with Pol eta inh-1; purified Pol-kappa, fluorescent strand-displacement substrate; Potency, µM, hits mostly inhibitors; AID 720501; note: potency is the fitted concentration of half-maximal effect
Pol eta inh-2 = Pol eta (human) inhibition, cherry-pick confirmation. shares compounds with Pol eta inh-1. Pol eta primer extension, TAMRA/BHQ fluorescence, 10 min. Potency, µM, most hits filed as inhibitors. actives 64% (n = 2,600). AID 720502; note: potency is the fitted concentration of half-maximal effect
* = called active by the depositor; [ ] = another dose, or the depositor's remark. The list is not random: actives were taken first. Their share in the collection is about 2.4%. Calls come from the whole dose curve; as a rule, active = well fitted curve in the direction sought with a large enough effect; inconclusive = small, poorly fitted or top-dose-only effect, or another doubt; inactive = no such curve, though single readings can be large; an effect the other way counts as inactive or inconclusive.

Results for Cn1cc(/C=C/c2ccnc3ccccc23)c2ccccc21 ?
Pol kappa inh-1: -5.7%; FEN1 inhibitor: inconclusive; POLI inh: -5.2%

What do the screens show for `CC(CNc1ccccc1O)C(=O)O` (stereo not drawn)?
Pol kappa inh-1: inconclusive; FEN1 inhibitor: -2.5%; POLI inh: inconclusive; WRN helicase inh: -26.1%; Pol eta inh-1: 25.1µM*; POLB inh: 8.91µM*; PGK validate: inconclusive; Pol eta inh-2: 60.1*

Results for O=C1C=C(N2CCOCC2)c2ccccc2C1=O ?
Pol kappa inh-1: -8.0%; FEN1 inhibitor: -18.4%; POLI inh: 1.78µM*; WRN helicase inh: -19.1%; Pol eta inh-1: 5.62µM*; POLB inh: -10.9%; POLI cherry-pick: 16.8*; GALK confirm: 8.41µM*; GALK redox cs: 4.73µM*; HEK293 tox: 14.1µM*; Pol eta inh-2: 7.57*

What do the screens show for `CC1CCCC(NC(=O)COC(=O)c2ccccc2[N+](=O)[O-])C1C` (stereo not drawn)?
Pol kappa inh-1: -12.0%; FEN1 inhibitor: -2.2%; POLI inh: 61.3%; WRN helicase inh: -30.2%; Pol eta inh-1: 0.8%; POLB inh: -2.5%

How did CC(=O)Nc1ccc(N=Cc2c(O)c(C(=O)Nc3ccccc3)cc3ccccc23)cc1 do in these assays?
Pol kappa inh-1: 5.0%; FEN1 inhibitor: -6.1%; POLI inh: 7.4%; WRN helicase inh: -27.7%[11.6 µM]; Pol eta inh-1: inconclusive; POLB inh: inconclusive; POLI cherry-pick: 29.9*; Pol kappa inh-2: 75.2*; Pol eta inh-2: 75.7*

How did CC1COCC(C)N1C1=C(Cl)C(=O)c2ccccc2C1=O (stereo not drawn) do in these assays?
Pol kappa inh-1: -8.4%; FEN1 inhibitor: -21.7%; POLI inh: 8.91µM*; WRN helicase inh: -34.4%; Pol eta inh-1: -14.7%; POLI cherry-pick: 42.3*; Pol eta inh-2: 26.9*

What do the screens show for `CCCCC(=O)N1C/C=C\C(c2ccc(OC)cc2)N(Cc2ccc(F)cc2)C(=O)C1C` (stereo not drawn)?
Pol kappa inh-1: -5.4%; FEN1 inhibitor: 3.3%; POLI inh: -5.1%

What do the screens show for `Cn1cc(Br)c(C(=O)Nc2sc3c(c2C#N)CCC3)n1`?
Pol kappa inh-1: -9.0%; FEN1 inhibitor: -0.6%; POLI inh: 106.8%; WRN helicase inh: -23.3%; Pol eta inh-1: -9.0%; POLB inh: 0.9%

Results for CCOc1cc(/C=C2/C(=N)N3C(=NC2=O)SN=C3S(C)(=O)=O)ccc1OS(=O)(=O)c1ccccc1 ?
Pol kappa inh-1: -8.9%; FEN1 inhibitor: -30.5%; POLI inh: inconclusive; WRN helicase inh: -27.4%; Pol eta inh-1: 79.4µM*; POLB inh: inconclusive; GALK confirm: 33.5µM*; GALK redox cs: -4.5%; HEK293 tox: 8.9%

What do the screens show for `CC(=O)Nc1ccc(NC(=O)CSc2nc(N)c(NC(=O)c3ccccc3F)c(=O)[nH]2)cc1`?
Pol kappa inh-1: inconclusive; FEN1 inhibitor: -1.7%; POLI inh: 39.8µM*; WRN helicase inh: inconclusive; Pol eta inh-1: 25.1µM*; POLB inh: inconclusive; POLI cherry-pick: 67*; Pol kappa inh-2: inconclusive; Pol eta inh-2: inconclusive

Results for Nc1nc2c(nc(N3CCOCC3)n2COCCO)c(=O)[nH]1 ?
Pol kappa inh-1: -1.2%; FEN1 inhibitor: -6.4%; POLI inh: 18.8%

How did Cc1cc(C)n2nc(C(=O)OCC(=O)c3cc(C)n(C)c3C)nc2n1 do in these assays?
Pol kappa inh-1: inconclusive; FEN1 inhibitor: -6.8%; POLI inh: inconclusive; WRN helicase inh: inconclusive; Pol eta inh-1: 14.1µM*; POLB inh: 31.6µM*; POLI cherry-pick: inconclusive; Pol eta inh-2: 84.9*

Results for Nc1nc(=S)c2snnc2[nH]1 ?
Pol kappa inh-1: 2.7%; FEN1 inhibitor: inconclusive; POLI inh: 8.0%

What do the screens show for `COc1ccc(CN(CCO)CCO)cc1[N+](=O)[O-]`?
Pol kappa inh-1: 5.6%; FEN1 inhibitor: 13.9%; POLI inh: 12.0%; WRN helicase inh: -2.9%; Pol eta inh-1: 5.9%; POLB inh: 45.0%

How did O=C(N/N=C/c1cc(Cl)cc([N+](=O)[O-])c1O)NC12CC3CC(CC(C3)C1)C2 do in these assays?
Pol kappa inh-1: -0.3%; FEN1 inhibitor: 1.2%; POLI inh: 10.8%; WRN helicase inh: 44.7µM*; Pol eta inh-1: 7.94µM*; POLB inh: 14.1µM*; PGK validate: 14.6µM*; Pol eta inh-2: 67.5*
